# Test results taken from ChEMBL document CHEMBL2218924, “A broad activity screen in support of a chemogenomic map for kinase signalling research and drug discovery” (Biochem J, 2013).
# How the values were obtained:
# [1] = biological target: T1, Ephrin type-A receptor 3 (Homo sapiens) (UniProt P29320); settings: at 10 µM
# T1 sequence (whole entry): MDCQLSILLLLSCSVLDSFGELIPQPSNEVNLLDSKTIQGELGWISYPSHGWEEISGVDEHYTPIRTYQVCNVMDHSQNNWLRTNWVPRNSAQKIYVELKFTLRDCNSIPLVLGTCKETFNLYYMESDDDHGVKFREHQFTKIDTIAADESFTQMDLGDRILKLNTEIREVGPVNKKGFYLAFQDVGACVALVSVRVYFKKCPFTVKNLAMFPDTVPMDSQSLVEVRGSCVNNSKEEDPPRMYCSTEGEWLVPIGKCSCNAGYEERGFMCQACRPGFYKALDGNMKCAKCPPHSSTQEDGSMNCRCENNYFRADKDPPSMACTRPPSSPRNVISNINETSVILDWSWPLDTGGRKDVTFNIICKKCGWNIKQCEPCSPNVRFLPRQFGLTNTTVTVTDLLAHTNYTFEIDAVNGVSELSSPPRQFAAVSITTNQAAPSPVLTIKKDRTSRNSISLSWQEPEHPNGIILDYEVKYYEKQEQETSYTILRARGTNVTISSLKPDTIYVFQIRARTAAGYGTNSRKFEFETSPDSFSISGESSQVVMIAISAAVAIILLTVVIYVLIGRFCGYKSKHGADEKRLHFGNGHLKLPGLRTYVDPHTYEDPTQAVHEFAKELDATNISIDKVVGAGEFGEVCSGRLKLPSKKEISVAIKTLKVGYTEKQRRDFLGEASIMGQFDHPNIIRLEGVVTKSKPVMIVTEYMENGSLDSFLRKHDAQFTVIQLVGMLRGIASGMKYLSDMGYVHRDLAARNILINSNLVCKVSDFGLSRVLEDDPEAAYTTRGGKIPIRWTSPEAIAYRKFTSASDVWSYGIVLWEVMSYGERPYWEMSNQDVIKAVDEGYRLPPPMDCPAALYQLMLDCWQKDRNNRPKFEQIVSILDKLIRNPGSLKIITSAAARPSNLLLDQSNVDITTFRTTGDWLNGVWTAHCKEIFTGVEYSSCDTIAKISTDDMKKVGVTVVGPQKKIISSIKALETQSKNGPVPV
# [2] = biological target: Ephrin type-A receptor 4 (Homo sapiens) (UniProt P54764); settings: at 1 µM
# [3] = biological target: Ephrin type-A receptor 4 (Homo sapiens) (UniProt P54764); settings: at 10 µM
# [4] = biological target: Ephrin type-A receptor 5 (Homo sapiens) (UniProt P54756); settings: at 1 µM
# [5] = biological target: Ephrin type-A receptor 5 (Homo sapiens) (UniProt P54756); settings: at 10 µM
# [6] = biological target: Ephrin type-A receptor 7 (Homo sapiens) (UniProt Q15375); settings: at 1 µM
# [7] = biological target: Ephrin type-A receptor 7 (Homo sapiens) (UniProt Q15375); settings: at 10 µM
# [8] = biological target: T2, Ephrin type-A receptor 8 (Homo sapiens) (UniProt P29322); settings: at 1 µM
# T2 sequence (whole entry): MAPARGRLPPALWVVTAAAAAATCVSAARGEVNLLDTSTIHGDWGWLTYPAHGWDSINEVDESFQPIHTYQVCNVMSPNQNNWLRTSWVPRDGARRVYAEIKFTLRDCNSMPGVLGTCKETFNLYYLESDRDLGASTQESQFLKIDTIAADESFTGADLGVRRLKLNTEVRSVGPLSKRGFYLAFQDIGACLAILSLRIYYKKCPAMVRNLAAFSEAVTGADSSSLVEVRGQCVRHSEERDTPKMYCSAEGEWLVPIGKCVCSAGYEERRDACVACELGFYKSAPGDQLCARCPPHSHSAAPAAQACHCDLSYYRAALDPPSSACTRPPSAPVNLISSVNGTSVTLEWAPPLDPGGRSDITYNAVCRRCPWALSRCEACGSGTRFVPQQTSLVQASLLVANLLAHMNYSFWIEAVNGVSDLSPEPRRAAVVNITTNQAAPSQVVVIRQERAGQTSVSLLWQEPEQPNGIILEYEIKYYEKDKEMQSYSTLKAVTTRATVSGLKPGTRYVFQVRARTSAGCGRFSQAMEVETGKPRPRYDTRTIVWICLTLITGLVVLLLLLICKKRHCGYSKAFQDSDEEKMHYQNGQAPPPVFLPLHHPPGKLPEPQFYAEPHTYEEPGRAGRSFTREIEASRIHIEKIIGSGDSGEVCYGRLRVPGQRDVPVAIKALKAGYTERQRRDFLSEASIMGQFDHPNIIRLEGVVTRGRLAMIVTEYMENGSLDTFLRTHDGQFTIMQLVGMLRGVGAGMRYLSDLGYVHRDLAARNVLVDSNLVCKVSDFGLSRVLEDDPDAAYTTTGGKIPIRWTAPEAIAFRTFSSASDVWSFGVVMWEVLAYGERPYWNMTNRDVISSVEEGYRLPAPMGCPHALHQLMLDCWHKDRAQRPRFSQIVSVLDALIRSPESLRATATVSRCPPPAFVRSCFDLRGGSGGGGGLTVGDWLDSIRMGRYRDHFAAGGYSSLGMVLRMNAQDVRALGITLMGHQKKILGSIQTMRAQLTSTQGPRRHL
# [9] = biological target: T2, Ephrin type-A receptor 8 (Homo sapiens); settings: at 10 µM
# [10] = biological target: T3, Ephrin type-B receptor 1 (Homo sapiens) (UniProt P54762); settings: at 1 µM
# T3 sequence (whole entry): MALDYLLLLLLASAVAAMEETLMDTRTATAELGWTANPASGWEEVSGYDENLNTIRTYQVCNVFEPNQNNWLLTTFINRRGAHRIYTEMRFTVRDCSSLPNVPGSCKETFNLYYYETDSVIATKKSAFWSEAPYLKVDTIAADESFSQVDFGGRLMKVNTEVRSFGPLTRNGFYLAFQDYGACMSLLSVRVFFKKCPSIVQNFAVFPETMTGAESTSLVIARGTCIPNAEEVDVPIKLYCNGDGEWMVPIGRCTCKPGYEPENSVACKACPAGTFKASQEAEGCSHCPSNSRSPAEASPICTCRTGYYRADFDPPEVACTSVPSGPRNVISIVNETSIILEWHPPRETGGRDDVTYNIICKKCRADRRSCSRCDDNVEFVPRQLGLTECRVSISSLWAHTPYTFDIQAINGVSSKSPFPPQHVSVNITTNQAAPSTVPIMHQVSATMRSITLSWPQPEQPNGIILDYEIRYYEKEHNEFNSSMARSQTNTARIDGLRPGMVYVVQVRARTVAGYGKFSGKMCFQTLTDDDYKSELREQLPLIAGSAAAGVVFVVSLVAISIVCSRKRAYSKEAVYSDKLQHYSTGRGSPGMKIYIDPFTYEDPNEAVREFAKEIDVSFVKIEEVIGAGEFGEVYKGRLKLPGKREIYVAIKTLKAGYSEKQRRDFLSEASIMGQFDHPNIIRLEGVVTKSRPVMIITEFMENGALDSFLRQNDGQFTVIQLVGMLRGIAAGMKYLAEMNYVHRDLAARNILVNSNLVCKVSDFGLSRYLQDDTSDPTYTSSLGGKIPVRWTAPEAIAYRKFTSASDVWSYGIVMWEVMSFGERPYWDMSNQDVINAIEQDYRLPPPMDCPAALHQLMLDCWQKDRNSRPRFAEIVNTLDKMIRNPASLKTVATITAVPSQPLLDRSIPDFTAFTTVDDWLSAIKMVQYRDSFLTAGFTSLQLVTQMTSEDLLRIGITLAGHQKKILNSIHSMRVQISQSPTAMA
# [11] = biological target: T3, Ephrin type-B receptor 1 (Homo sapiens); settings: at 10 µM
# [12] = biological target: T4, Ephrin type-B receptor 4 (Homo sapiens) (UniProt P54760); settings: at 1 µM
# T4 sequence (whole entry): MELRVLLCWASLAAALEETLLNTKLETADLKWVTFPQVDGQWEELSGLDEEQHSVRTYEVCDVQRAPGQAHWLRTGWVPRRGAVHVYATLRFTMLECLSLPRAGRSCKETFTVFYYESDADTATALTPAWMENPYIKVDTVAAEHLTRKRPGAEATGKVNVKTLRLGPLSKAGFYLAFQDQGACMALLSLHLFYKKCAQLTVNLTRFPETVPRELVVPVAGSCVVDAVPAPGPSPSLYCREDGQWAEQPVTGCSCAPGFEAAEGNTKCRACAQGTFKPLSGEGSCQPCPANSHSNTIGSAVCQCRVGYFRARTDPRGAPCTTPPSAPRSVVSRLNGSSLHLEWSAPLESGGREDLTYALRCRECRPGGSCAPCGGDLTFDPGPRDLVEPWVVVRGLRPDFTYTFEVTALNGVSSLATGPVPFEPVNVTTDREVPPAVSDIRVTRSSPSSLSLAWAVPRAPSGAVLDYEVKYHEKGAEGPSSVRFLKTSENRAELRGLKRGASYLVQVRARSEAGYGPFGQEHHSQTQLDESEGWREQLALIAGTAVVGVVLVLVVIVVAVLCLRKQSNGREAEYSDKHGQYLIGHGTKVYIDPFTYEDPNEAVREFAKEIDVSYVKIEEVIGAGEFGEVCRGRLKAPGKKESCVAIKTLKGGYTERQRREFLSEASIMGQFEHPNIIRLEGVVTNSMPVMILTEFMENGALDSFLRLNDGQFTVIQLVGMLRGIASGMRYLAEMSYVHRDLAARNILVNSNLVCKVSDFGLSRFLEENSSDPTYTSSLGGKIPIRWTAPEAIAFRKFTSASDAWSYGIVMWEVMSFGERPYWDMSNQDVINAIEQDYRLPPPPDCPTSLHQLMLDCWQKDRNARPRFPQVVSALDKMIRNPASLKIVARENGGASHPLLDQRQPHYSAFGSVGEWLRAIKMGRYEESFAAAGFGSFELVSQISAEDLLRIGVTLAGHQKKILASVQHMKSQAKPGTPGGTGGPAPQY
# [13] = biological target: T4, Ephrin type-B receptor 4 (Homo sapiens); settings: at 10 µM
# [14] = biological target: Receptor tyrosine-protein kinase erbB-4 (Homo sapiens) (UniProt Q15303); settings: at 1 µM
# [15] = biological target: Receptor tyrosine-protein kinase erbB-4 (Homo sapiens) (UniProt Q15303); settings: at 10 µM
# [16] = biological target: Focal adhesion kinase 1 (Homo sapiens) (UniProt Q05397); settings: at 1 µM
# Ephrin type-A receptor 7 (Homo sapiens), sequence (Q15375 28-998 limits assumed): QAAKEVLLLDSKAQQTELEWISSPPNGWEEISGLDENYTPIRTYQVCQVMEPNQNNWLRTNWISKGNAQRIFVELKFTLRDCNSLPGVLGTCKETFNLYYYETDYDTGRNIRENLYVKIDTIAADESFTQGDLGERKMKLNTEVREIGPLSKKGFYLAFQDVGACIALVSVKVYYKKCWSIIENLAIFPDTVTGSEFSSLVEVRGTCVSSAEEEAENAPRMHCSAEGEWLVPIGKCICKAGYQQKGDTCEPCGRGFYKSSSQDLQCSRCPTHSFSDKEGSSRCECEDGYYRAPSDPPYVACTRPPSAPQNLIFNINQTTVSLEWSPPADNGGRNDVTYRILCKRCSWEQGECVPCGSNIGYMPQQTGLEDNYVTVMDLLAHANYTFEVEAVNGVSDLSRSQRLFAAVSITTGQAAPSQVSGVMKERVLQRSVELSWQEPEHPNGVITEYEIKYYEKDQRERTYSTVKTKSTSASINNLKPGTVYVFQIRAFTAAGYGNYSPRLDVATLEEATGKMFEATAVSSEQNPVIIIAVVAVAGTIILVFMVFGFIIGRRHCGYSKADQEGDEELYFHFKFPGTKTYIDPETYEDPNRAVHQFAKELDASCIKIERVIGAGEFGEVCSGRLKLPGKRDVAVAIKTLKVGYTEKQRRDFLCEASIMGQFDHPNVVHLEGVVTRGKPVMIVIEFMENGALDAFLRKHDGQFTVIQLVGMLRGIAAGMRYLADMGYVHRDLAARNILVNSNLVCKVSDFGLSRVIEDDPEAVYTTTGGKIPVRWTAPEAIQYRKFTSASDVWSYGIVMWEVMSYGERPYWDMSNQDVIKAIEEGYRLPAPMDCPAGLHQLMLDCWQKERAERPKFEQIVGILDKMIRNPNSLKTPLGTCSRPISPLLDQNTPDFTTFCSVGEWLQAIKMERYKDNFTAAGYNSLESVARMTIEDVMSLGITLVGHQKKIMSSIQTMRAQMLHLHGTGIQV
# Ephrin type-A receptor 4 (Homo sapiens), sequence (P54764 whole entry): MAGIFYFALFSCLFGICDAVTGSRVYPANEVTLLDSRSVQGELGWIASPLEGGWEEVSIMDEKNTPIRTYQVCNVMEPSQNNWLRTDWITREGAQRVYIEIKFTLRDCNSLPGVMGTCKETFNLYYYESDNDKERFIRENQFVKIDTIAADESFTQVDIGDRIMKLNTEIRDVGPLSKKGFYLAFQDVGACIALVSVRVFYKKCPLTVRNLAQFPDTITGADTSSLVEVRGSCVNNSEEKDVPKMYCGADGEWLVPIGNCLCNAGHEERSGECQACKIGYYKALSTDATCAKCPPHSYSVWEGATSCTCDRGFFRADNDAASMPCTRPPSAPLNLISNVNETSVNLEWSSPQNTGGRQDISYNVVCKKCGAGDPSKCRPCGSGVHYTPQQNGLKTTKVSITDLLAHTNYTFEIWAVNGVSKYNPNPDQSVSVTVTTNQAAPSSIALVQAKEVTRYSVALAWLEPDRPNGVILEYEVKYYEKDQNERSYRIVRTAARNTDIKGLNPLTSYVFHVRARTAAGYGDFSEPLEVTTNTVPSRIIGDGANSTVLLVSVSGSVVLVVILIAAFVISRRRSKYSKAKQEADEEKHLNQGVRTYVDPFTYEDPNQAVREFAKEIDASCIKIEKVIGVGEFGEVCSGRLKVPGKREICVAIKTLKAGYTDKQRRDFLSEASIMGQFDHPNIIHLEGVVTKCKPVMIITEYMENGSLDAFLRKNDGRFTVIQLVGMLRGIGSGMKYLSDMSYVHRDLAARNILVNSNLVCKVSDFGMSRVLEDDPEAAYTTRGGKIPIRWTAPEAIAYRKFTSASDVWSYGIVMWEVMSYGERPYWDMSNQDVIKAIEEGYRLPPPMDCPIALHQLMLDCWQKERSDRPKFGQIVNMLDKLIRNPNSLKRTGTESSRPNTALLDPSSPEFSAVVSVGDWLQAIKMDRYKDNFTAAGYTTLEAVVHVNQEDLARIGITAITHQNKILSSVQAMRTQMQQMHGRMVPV
# Ephrin type-A receptor 5 (Homo sapiens), sequence (P54756 whole entry): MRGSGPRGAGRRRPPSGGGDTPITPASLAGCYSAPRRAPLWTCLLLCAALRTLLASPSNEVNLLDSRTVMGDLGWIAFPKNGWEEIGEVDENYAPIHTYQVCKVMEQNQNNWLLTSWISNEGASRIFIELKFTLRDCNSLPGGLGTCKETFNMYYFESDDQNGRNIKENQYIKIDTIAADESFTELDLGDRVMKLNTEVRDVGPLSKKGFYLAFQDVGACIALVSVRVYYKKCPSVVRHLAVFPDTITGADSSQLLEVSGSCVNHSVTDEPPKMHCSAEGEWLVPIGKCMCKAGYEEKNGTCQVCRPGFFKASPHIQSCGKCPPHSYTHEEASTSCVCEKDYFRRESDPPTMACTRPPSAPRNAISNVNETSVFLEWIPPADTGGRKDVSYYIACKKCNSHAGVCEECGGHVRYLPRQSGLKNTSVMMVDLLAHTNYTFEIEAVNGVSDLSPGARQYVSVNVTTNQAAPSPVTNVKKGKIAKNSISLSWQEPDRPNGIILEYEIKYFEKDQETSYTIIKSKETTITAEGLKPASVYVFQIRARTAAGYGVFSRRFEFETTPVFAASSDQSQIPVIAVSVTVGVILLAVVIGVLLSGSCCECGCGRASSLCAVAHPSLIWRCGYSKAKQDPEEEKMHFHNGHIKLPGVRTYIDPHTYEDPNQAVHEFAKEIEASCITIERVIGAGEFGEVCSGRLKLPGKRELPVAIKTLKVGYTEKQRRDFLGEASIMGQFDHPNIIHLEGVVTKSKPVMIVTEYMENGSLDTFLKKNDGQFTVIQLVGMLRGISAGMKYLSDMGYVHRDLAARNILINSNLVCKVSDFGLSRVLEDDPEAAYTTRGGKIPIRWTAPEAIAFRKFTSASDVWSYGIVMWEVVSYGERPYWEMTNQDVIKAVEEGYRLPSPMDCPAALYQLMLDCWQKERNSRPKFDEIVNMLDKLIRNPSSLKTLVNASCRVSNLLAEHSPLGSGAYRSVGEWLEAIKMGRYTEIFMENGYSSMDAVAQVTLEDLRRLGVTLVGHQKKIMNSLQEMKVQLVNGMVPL
# Receptor tyrosine-protein kinase erbB-4 (Homo sapiens), sequence (Q15303 whole entry): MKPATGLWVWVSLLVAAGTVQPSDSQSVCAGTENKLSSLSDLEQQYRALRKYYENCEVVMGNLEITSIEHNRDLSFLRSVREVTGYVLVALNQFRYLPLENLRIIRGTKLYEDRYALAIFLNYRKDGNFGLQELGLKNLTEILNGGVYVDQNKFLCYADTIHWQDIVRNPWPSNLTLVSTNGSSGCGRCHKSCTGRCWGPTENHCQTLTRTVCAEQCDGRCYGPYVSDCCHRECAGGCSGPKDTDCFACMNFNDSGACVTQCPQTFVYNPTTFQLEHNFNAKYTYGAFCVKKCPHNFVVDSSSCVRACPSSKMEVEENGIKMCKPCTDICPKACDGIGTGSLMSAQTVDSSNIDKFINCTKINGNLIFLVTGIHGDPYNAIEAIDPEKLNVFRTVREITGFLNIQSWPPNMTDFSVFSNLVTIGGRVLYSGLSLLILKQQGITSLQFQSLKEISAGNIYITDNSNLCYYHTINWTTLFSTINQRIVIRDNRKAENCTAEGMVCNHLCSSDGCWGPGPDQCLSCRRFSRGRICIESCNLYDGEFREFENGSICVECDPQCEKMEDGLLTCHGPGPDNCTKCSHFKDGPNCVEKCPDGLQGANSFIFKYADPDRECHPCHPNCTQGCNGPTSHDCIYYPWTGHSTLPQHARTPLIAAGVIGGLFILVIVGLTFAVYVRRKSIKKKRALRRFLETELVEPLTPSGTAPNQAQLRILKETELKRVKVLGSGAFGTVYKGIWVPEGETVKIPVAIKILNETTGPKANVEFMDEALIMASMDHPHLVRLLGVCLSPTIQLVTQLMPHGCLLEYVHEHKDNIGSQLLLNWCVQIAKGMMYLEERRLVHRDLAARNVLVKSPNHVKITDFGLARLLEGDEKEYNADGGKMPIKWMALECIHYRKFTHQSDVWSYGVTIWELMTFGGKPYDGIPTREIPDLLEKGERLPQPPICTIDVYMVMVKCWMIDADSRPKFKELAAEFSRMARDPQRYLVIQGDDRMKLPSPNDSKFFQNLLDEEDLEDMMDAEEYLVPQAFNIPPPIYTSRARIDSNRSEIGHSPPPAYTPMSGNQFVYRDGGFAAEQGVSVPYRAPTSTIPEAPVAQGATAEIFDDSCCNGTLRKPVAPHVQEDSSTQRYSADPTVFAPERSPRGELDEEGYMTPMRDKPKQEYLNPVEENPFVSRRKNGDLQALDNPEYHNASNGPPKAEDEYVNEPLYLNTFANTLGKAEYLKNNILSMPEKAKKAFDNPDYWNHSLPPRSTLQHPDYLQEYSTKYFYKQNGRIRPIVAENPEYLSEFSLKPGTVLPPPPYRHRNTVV
compound,measurement,setting,value
Nc1nc(Nc2ccc(S(N)(=O)=O)cc2)nn1C(=S)Nc1c(F)cccc1F,residual activity,[1],23%
same,residual activity,[2],97%
same,residual activity,[3],86%
same,residual activity,[4],59%
same,residual activity,[5],11%
same,residual activity,[6],3%
same,residual activity,[7],-2%
same,residual activity,[8],76%
same,residual activity,[9],24%
same,residual activity,[10],1%
same,residual activity,[11],-1%
same,residual activity,[12],30%
same,residual activity,[13],4%
same,residual activity,[14],105%
same,residual activity,[15],96%
same,residual activity,[16],20%
